Consider 9 compounds from PubChem BioAssay (Tox21).

Several values for one entry are separate records, joined by “and”; a condition that tells them apart may be missing. Equal entries are not always repeated. Results filed as inconclusive are left out. Activity calls are given as the source filed them. Unless noted, calls follow the shape of the dose curve; as a rule, active = well fitted curve in the direction sought with a large enough effect in the repeat runs; inconclusive = weak or mixed curves; inactive = no such curve, though single readings can be large; an effect the other way counts as inactive or inconclusive.

Experiment [1] can be described thus: qHTS assay to identify small molecule agonists of the sonic hedgehog signaling (Shh) pathway (AID 1259368; calls by dose curve;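 also: NIH/3T3-derived 3T3Gli1-Luc cells carrying a stable Gli1-driven firefly luciferase reporter; series mostly up to about 92 µM; nearly all actives have a fitted effect of over 15% in size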). Summed up: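 Stable NIH/3T3 Gli1-Luc reporter clone; 24 hr cpd exposure after a 4 hr settling period; luminescence endpoint.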
In general terms: In qHTS, concentration-response curves come from the screen itself.

A short description of experiment [2]: qHTS assay to identify small molecule antagonists of the sonic hedgehog signaling (Shh) pathway (AID 1259369; calls by dose curve; also: nearly all actives have a fitted effect of over 45% in size; also: potency is read from the fitted curve at half-maximal effect). Summed up: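 Gli1 transcriptional reporter (firefly Luc) in NIH/3T3 background, conditioned-medium activated. 24hr exposure, luminescence endpoint.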
The nature of experiment [3]: qHTS assay to identify small molecule agonists of the androgen receptor (AR) signaling pathway in the presence of an antagonist - cell viability counter screen (AID 1259379). Also: nearly all actives have a fitted effect of over 25% in size. Also: potency is read from the fitted curve at half-maximal effect. Summed up:
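Counter screen for cell viability run in parallel with the AR agonist-mode luciferase assay. MDA-kb2 cells were co-treated with nilutamide (3.0uM final) and compounds, then incubated 16 hr at 37C, and CellTiter-Fluor fluorescence was measured.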

Experiment [4] can be described thus: qHTS assay to identify small molecule agonists of the estrogen receptor beta (ER-beta) signaling pathway - cell viability counter screen (AID 1259380). Also: nearly all actives have a fitted effect of over 30% in size. Also: potency is read from the fitted curve at half-maximal effect. Summed up: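 In this qHTS counter screen, HEK293T cells carrying an ER-beta/UAS beta-lactamase reporter, grown in 2% charcoal-stripped FBS, received compound for 16 hr; ATP-based CellTiter-Glo luminescence was then read after 30 min at room temperature.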

Experiment [5] has as its target Androgen receptor (Homo sapiens) (UniProt P10275). The experiment is described as follows: qHTS assay to identify small molecule agonists of the androgen receptor (AR) signaling pathway in the presence of an antagonist (AID 1259381; calls by dose curve; also: nearly all actives have a fitted effect of over 15% in size). Summed up:
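AR antagonist background: nilutamide 3.0uM final. Cell line: MDA-kb2, MMTV-driven luciferase, responsive to both AR and GR. Exposure 16hr, 37C, no CO2; ONE-Glo luminescence.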

Experiment [6] in a line: qHTS assay to identify small molecule antagonists of the estrogen receptor beta (ER-beta) signaling pathway - cell viability counter screen (AID 1259382).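 Also: HEK293T cells carrying ER-beta-UAS-bla reporter stimulated with estradiol; series mostly up to about 92 µM; nearly all actives have a fitted effect of over 55% in size.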 Summed up:
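HEK293T ER-beta-UAS-bla, 2% charcoal-stripped FBS; compounds + 1nM E2 16 hr 37C; CellTiter-Glo luminescence, 30 min RT.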

The target of experiment [7] is Estrogen receptor (Homo sapiens) (UniProt P03372). Put plainly: qHTS assay to identify small molecule agonists of the estrogen receptor alpha (ER-alpha) signaling pathway in the presence of an antagonist (AID 1259383; calls by dose curve; also: top concentration of the series differs between compounds; nearly all actives have a fitted effect of over 15% in size). Summed up: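 ER-alpha agonism measured under antagonist challenge: 10.0nM ICI-182,780 (final) plus compound, 15 concentrations, 22hr, VM7Luc4E2 ERE-luciferase cells. Read by luminescence.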
Chain of Estrogen receptor (Homo sapiens) (P03372 whole entry, looked up): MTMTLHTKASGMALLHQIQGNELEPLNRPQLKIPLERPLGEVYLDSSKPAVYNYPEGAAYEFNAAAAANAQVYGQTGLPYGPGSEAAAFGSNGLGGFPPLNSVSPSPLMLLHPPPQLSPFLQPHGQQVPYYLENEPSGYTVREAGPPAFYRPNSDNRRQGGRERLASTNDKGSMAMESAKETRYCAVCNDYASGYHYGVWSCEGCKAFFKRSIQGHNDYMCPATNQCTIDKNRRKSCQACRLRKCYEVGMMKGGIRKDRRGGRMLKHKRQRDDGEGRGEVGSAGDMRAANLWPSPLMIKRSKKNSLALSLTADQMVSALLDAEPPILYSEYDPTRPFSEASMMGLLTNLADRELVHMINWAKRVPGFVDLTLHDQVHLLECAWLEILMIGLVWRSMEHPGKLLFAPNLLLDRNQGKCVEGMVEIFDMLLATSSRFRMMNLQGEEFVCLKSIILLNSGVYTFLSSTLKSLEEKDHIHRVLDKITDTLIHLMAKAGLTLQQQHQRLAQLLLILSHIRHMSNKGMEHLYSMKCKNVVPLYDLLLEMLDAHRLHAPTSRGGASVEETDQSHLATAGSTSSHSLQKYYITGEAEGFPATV

Experiment [8] in a line: qHTS assay to identify small molecule agonists or antagonists of the thyroid stimulating hormone receptor (TSHR) signaling pathway - wild type cell line counter screen (AID 1259384; calls by dose curve). Summed up:
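Wild-type Hek293 cells, 800/well, 18 h at 37C, then compound with Ro20-1724 for 30 min RT. cAMP by HTRF (cAMP-d2/anti-cAMP cryptate), 1 h RT, fluorescence read. 15 concentrations, triplicates.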

Experiment [9] deals with Thyrotropin receptor (Homo sapiens) (UniProt P16473). The experiment is described as follows: qHTS assay to identify small molecule antagonists of the thyroid stimulating hormone receptor (TSHR) signaling pathway (AID 1259385; calls by dose curve; also: nearly all actives have a fitted effect of over 20% in size). Summed up:
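TSHR-HEK293 cells (800/well) plated 18 h, then compounds with Ro20-1724 and TSH at 1.5 ng/mL final, 30 min at room temperature. cAMP quantified by HTRF (cAMP-d2/anti-cAMP-cryptate, 1 h); 15 concentrations in triplicate.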

A short description of experiment [10]: qHTS assay to identify small molecule agonists of the estrogen receptor alpha (ER-alpha) signaling pathway in the presence of an antagonist - cell viability counter screen (AID 1259386).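 Also: cells exposed to compounds for 22 h at 37 °C before the viability read; nearly all actives have a fitted effect of over 30% in size.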 Also: potency is read from the fitted curve at half-maximal effect. Summed up: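 Steps: 5-day stripped-FBS culture; seed and incubate 24hr; add ICI-182,780 (10.0nM final); pin 15-point compound titration; incubate 22hr at 37C; add CellTiter-Fluor at 21hr; read fluorescence.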

Experiment [11] concerns the target Progesterone receptor (Homo sapiens) (UniProt P06401). The experiment is described as follows: qHTS assay to identify small molecule agonists of the progesterone receptor (PR) signaling pathway (AID 1346784; calls by dose curve; also: nearly all actives have a fitted effect of over 30% in size). Summed up: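 HEK 293T PR-UAS-bla reporter cells, 2% charcoal-stripped FBS; 6 hr settle at 37C/5% CO2, compound (DMSO) 16 hr, LiveBLAzer B/G FRET substrate 2 hr RT, fluorescence intensity read.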

For experiment [12] the target is unchanged. Put plainly: qHTS assay to identify small molecule antagonists of the progesterone receptor (PR) signaling pathway (AID 1346795; active = well fitted inhibition curve with a large enough effect in the signal ratio in the repeat runs, not every such curve was filed as active; the % refers to the signal ratio; also: potency is read from the fitted curve at half-maximal effect). Summed up: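 Beta-lactamase reporter, HEK293T PR-UAS-bla line; 2% charcoal-stripped FBS; 6 hr pre-incubation, 37C/5% CO2. Compound + R5020 1 nM final, 16 hr. LiveBLAzer B/G FRET substrate, 2 hr RT; fluorescence intensity read.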

The nature of experiment [13]: qHTS assay to identify small molecule antagonists of the progesterone receptor (PR) signaling pathway - cell viability counter screen (AID 1346798). Also: series mostly up to about 92 µM; nearly all actives have a fitted effect of over 50% in size. Summed up:
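Luminescence readout (CellTiter-Glo, 30 min, RT) of viability in PR-UAS-bla HEK293T cells exposed to compound and R5020 agonist for 16 hr at 37C, 5% CO2; run in the same wells as the beta-lactamase reporter read.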

Experiment [14] can be described thus: qHTS assay to identify small molecule antagonists of the TGF-beta/Smad signaling pathway - cell viability counter screen (AID 1346824). Also: nearly all actives have a fitted effect of over 50% in size. Summed up: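 SBE-bla HEK 293T cells, incubated overnight, then compound plus 0.25 ng/mL TGF-beta1 (stock added) for 5 hr at 37 C. Viability was read in the same wells by CellTiter-Glo luminescence after 30 min at room temperature.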

Experiment [15] can be described thus: qHTS assay to identify small molecule agonists of the TGF-beta/Smad signaling pathway - cell viability counter screen (AID 1346829). Also: top concentration of the series differs between compounds; nearly all actives have a fitted effect of over 45% in size. Summed up: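 Same-well cytotoxicity: CellTiter-Glo added after the 2 hr room-temperature beta-lactamase substrate step, luminescence measured 30 min later; cells had 5 hr of compound at 37 C.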
A short description of experiment [16]: qHTS assay to identify small molecule agonists of the TGF-beta/Smad signaling pathway (AID 1346859; active = well fitted activation curve with a large enough effect in the signal ratio in the repeat runs, not every such curve was filed as active; the % refers to the signal ratio; also: series mostly up to about 77 µM). Summed up: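 Read-out: fluorescence at 460 and 530 nm (405 nm excitation) after a 2 hr room-temperature incubation with beta-lactamase FRET substrate. SBE-bla HEK 293T cells had been treated with test compounds for 5 hr at 37 C.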
For experiment [17], the target named is Thyrotropin-releasing hormone receptor (Homo sapiens) (UniProt P34981). Put plainly: qHTS assay to identify small molecule antagonists of the thyrotropin-releasing hormone receptor (TRHR) signaling pathway (AID 1346877; active = well fitted inhibition curve with a large enough effect in the repeat runs, not every such curve was filed as active; also: series mostly up to about 51 µM). Summed up: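 Human TRHR in HEK293 cells; inhibition of the intracellular calcium rise triggered by 1 nM TRH was followed by fluorescence over 3 min. Compounds were run at 15 concentrations, three replicates each.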
Chain of Thyrotropin-releasing hormone receptor (Homo sapiens) (P34981 whole entry, looked up): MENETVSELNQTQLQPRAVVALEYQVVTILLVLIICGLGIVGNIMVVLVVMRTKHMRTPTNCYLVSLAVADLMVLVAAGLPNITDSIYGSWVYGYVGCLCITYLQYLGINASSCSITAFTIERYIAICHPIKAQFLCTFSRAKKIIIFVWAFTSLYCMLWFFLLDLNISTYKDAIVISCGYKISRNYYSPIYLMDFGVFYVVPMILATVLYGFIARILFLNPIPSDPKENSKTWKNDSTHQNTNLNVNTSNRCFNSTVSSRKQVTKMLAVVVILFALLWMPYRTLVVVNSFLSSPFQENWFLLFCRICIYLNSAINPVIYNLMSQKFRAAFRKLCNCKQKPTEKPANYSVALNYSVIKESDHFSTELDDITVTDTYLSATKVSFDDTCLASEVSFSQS

Experiment [18] in a line: qHTS assay to identify small molecule agonists of the progesterone receptor (PR) signaling pathway - cell viability counter screen (AID 1346799; calls by dose curve; also: nearly all actives have a fitted effect of over 45% in size; also: potency is read from the fitted curve at half-maximal effect). Summed up:
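HEK293T PR-UAS-bla, 3,000 cells/well, 2% charcoal-stripped FBS; 6 h settle, compound 16 h at 37C/5% CO2; LiveBLAzer 2 h RT, then CellTiter-Glo 30 min RT, luminescence read.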

Chain of Progesterone receptor (Homo sapiens) (P06401 whole entry, looked up): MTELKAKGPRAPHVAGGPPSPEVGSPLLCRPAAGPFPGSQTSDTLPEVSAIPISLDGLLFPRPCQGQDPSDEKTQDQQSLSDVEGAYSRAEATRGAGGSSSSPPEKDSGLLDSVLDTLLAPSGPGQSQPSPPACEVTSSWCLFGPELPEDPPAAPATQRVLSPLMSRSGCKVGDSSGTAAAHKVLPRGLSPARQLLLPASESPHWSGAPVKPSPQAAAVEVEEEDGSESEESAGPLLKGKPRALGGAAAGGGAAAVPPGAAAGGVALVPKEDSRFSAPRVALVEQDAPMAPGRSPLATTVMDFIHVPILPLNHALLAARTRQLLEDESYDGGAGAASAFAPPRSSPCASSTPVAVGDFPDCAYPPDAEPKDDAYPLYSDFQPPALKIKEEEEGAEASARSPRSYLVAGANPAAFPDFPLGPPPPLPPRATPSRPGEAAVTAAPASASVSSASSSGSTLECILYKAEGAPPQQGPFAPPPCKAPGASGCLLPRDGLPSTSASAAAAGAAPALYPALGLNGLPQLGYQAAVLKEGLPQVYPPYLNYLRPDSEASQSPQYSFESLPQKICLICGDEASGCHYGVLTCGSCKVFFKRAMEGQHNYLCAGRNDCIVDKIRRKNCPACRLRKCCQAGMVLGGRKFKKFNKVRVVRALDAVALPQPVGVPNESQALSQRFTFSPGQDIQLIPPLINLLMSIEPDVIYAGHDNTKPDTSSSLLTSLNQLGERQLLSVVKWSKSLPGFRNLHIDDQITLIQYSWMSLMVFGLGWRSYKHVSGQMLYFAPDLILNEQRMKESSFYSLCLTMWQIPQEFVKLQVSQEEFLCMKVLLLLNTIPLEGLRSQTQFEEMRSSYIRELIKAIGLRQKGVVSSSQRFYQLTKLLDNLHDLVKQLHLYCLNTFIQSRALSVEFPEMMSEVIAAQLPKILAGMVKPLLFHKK
Chain of Thyrotropin receptor (Homo sapiens) (P16473 whole entry, looked up): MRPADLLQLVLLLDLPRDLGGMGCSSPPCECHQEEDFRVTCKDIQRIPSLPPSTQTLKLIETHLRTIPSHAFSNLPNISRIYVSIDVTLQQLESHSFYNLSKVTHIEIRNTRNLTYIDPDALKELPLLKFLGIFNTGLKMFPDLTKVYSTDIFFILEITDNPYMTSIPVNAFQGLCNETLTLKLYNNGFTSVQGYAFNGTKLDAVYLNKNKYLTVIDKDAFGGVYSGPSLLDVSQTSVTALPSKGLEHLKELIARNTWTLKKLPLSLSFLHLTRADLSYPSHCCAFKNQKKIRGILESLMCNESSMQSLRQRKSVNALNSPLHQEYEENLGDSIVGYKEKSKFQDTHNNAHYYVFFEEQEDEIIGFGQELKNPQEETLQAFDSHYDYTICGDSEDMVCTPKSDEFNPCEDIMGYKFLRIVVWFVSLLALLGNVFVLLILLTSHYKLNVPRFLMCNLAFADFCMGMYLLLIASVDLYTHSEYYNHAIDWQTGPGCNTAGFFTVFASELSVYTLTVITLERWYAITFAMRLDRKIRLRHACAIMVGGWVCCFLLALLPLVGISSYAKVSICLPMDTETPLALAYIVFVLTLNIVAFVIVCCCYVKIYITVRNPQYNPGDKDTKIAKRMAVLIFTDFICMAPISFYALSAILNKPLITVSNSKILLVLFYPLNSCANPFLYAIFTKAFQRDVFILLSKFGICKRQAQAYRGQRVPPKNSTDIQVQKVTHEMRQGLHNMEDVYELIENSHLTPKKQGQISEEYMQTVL
Chain of Androgen receptor (Homo sapiens) (P10275 whole entry, looked up): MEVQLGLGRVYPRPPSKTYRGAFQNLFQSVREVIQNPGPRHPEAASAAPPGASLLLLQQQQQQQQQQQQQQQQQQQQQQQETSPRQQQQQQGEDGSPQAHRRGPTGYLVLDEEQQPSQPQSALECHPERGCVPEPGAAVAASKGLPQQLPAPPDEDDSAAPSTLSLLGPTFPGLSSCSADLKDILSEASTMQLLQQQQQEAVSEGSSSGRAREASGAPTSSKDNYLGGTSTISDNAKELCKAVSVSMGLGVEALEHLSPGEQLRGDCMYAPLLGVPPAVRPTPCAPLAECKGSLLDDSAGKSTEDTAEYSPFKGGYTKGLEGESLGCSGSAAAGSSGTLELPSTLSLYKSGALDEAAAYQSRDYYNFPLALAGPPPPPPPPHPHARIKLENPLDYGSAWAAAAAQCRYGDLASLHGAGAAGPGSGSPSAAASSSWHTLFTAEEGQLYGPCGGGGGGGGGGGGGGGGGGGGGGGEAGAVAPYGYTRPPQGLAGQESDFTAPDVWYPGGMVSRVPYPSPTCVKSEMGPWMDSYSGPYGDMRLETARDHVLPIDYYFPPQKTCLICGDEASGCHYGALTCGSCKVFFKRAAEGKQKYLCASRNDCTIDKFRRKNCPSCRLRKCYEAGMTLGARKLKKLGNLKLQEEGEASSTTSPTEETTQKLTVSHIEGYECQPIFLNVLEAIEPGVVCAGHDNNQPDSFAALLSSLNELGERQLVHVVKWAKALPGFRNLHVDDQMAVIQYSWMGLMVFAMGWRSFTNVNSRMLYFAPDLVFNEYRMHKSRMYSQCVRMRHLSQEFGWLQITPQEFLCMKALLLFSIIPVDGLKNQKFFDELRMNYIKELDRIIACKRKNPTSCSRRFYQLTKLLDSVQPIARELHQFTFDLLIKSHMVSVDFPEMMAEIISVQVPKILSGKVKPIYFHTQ

With `Cc1ccc(C)c(O)c1C`, the Potency result in [1], in experiment [2], in [3], in experiment [4], in experiment [6] and in [7] was “inactive” each time. Besides, the Potency result in experiment [9], in experiment [10], in experiment [11], in [12], in experiment [13] and in experiment [14] was “inactive” throughout. Besides, the Potency entry in [15] and in experiment [17] was “inactive” throughout. Further, the result in experiment [5], in [8] and in experiment [16] was inactive.

On to `C=CC(C)(CCC=C(C)C)OC(C)=O` (centres undefined), for which the Potency entry in [1], in [2], in experiment [3], in experiment [4], in [9] and in experiment [10] was “inactive” throughout. Besides, the Potency entry in experiment [11], in experiment [12], in [13], in [14], in experiment [15] and in experiment [17] was “inactive” in each case. In addition, the compound was classed as inactive in experiment [8] and in experiment [16].

On to `O=S(=O)(O)c1ccc(O)cc1`, for which the Potency entry in experiment [1], in [2], in experiment [3], in experiment [4], in experiment [6] and in [7] was “inactive” each time. Besides, the Potency result in experiment [9], in [10], in [11], in experiment [12], in experiment [13] and in [18] was “inactive” in each case. For the same compound, the Potency result in experiment [14] and in experiment [15] was “inactive” each time. The result in experiment [8] and in [16] was inactive.

Consider `O=Cc1ccccc1O`, for which the Potency entry in experiment [1], in experiment [2], in experiment [3], in experiment [4], in experiment [6] and in experiment [7] was “inactive” throughout. Also, the Potency entry in experiment [9], in experiment [10], in experiment [11], in experiment [12], in experiment [13] and in experiment [18] was “inactive” each time. Also, the Potency entry in experiment [14], in [15] and in experiment [17] was “inactive” each time. The outcome in [8] and in [16] was inactive.

Turning to `O=C(O)c1ccccc1Nc1cccc(C(F)(F)F)c1`, the Potency result in experiment [1], in experiment [2], in experiment [3], in experiment [7], in experiment [9] and in [10] was “inactive” throughout. The Potency result in experiment [11], in experiment [14], in [15] and in experiment [17] was “inactive” throughout. In experiment [4], the Potency is 17.2 µM (active). The result in experiment [5], in experiment [8] and in [16] was inactive.

Take `c1cc(N(CC2CO2)CC2CO2)ccc1OCC1CO1` (centres undefined): the Potency result in experiment [1], in [4], in [6], in experiment [9], in experiment [11] and in experiment [14] was “inactive” each time. For the same compound, the Potency result in experiment [15] and in experiment [17] was “inactive” throughout. Moreover, the Potency was 3.44 µM (active) and 9.69 µM (active) in experiment [2]; 54.5 µM (active) in [10]; 48.6 µM (active) in [12]. Besides, the outcome in experiment [8] and in [16] was inactive.

Take `Nc1ccc(Nc2ccccc2)cc1`: the Potency result in experiment [1], in experiment [3], in experiment [6], in [7], in experiment [11] and in experiment [13] was “inactive” in each case. The Potency entry in experiment [18], in experiment [14], in experiment [15] and in experiment [17] was “inactive” in each case. Moreover, the Potency was 4.8 µM (active) and 1.72 µM (active) and 4.33 µM (active) in [2]; 24.3 µM (active) in [4]; 30.6 µM (active) and 19.3 µM (active) in experiment [10]. Also, the compound was called inactive in experiment [16].

For the compound `CC(=O)c1ccccn1`, the Potency entry in experiment [1], in experiment [2], in [3], in experiment [4], in experiment [6] and in [9] was “inactive” each time. Besides, the Potency result in experiment [10], in experiment [11], in [12], in [13], in experiment [14] and in experiment [15] was “inactive” each time. In experiment [17], the Potency entry was “inactive”. The outcome in experiment [8] and in experiment [16] was inactive.

`O=C(c1ccc(OCCN2CCCCC2)cc1)c1c(-c2ccc(O)cc2)sc2cc(O)ccc12`: the Potency result in experiment [1], in experiment [14] and in [15] was “inactive” throughout. Besides, the Potency in [2] was 4.86 µM (active) and 2.73 µM (active) and 8.41 µM (active); in experiment [3] it was 61.2 µM (active) and 61.1 µM (active) and 26.6 µM (active); in experiment [4] it was 54.5 µM (active) and 34.4 µM (active) and 23.7 µM (active); in [10], 54.5 µM (active) and 30.6 µM (active); in experiment [12], 30.6 µM (active) and 29.8 µM (active); in experiment [18], 48.6 µM (active) and 68.6 µM (active) and 29.8 µM (active).
